Experimental data from PubChem BioAssay (Tox21).
A number with no mark means an inactive call. Records with an inconclusive call do not appear. Where a call stands in place of a potency, no number is given. Activity calls are given as the source filed them. The call rests on the fitted dose curve.

Tests used:
[1] = target: Acetylcholinesterase (Homo sapiens) (UniProt P22303); assay: Acetylcholinesterase (AChE) small molecule antagonists: colormetric cell-based qHTS assay (AID 1347395); further: nearly all actives have a fitted effect of over 30% in size
How it was run: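 After overnight attachment at 37 C, SH-SY5Y cells get 30 min compound exposure; detection cocktail (acetylthiocholine, DTNB) then incubates 90 min at 37 C, and absorbance reflects AChE-generated thiocholine.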

[2] = target: Acetylcholinesterase (Homo sapiens) (UniProt P22303); assay: Acetylcholinesterase (AChE) small molecule antagonists: enzyme-based qHTS assay (AID 1347397); settings: Potency: AChE enzyme activity inhibition; outcome: AChE enzyme activity inhibition; further: nearly all actives have a fitted effect of over 55% in size
How it was run: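 Tox21 library chemicals are tested in qHTS format against recombinant human AChE. The enzyme, dispensed at 50 mU/mL, sits with compound for 30 min at room temperature. A DTNB–acetylthiocholine cocktail follows, and colour is read after 10 min.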

[3] = target: Acetylcholinesterase (Homo sapiens) (UniProt P22303); assay: Acetylcholinesterase (AChE) small molecule antagonists: fluorescence cell-based qHTS assay (AID 1347398); settings: Potency: AChE activity; outcome: AChE activity; further: nearly all actives have a fitted effect of over 50% in size
How it was run: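 Cellular AChE inhibition: SH-SY5Y cells treated with test chemical for 30 min at 37 C, then acetylthiocholine hydrolysis followed over 40 min at room temperature via thiocholine-reactive Thiolite Green fluorescence (490/520 nm).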

[4] = target: Acetylcholinesterase (Homo sapiens) (UniProt P22303); assay: Acetylcholinesterase (AChE) small molecule antagonists: enzyme-based qHTS assay with human liver microsomes (AID 1347399); settings: Potency: qHTS inhibition; outcome: qHTS inhibition; further: nearly all actives have a fitted effect of over 60% in size
How it was run: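 Recombinant human AChE (50 mU/mL in the enzyme mix) and human liver microsomes (0.25 mg/mL final) were preincubated with compound and NADPH (0.25 mg/mL final) for 30 min at 37 C. Acetylthiocholine/DTNB was then added; thiocholine was read colorimetrically after 10 min at room temperature.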
Potency means the concentration at half of the fitted maximal effect.

Sequence of Acetylcholinesterase (Homo sapiens) (P22303 whole entry, looked up): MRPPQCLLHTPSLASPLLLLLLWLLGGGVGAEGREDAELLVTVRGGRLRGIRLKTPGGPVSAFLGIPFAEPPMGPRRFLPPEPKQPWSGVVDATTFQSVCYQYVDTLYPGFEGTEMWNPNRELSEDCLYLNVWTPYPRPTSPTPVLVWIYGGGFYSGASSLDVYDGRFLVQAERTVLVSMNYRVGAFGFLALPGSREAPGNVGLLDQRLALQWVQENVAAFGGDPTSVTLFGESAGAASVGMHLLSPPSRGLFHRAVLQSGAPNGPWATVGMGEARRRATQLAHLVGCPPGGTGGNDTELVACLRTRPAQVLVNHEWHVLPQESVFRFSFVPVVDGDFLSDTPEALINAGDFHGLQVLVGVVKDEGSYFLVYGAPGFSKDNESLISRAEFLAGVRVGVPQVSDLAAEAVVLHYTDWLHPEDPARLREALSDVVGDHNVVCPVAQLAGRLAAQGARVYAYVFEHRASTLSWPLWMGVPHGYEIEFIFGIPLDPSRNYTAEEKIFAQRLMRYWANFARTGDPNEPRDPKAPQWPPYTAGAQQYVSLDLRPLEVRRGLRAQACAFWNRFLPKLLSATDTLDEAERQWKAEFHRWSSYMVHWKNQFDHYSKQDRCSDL

Q: Which results are given for O=c1cc(-c2ccccc2)oc2ccc3ccccc3c12?
A: Potency [1]: inactive; Potency [2]: inactive; Potency [3]: inactive; Potency [4]: inactive

Q: What does the source list for CCCCCCCCO[C@@H]1O[C@H](CO)[C@@H](O)[C@H](O)[C@H]1O?
A: Potency [1]: inactive; Potency [2]: inactive; Potency [3]: inactive; Potency [4]: inactive

Q: What does the source list for Clc1cc(Cl)c2c(c1)N=C1CCCCCN1C2?
A: Potency [1]: 776 nM (active); Potency [2]: 871 nM (active); Potency [3]: 617 nM (active); Potency [4]: 3.89 µM (active)

Q: Which Potency [1] does the source give for COc1ccccc1OCC(O)CN1CCN(CC(=O)Nc2c(C)cccc2C)CC1 (stereo not drawn) here?
A: inactive

Q: And the Potency [2]?
A: inactive

Q: And the Potency [3]?
A: inactive

Q: And the Potency [4]?
A: inactive

Q: Which results are given for COC(C)=O?
A: Potency [1]: inactive; Potency [2]: inactive; Potency [3]: inactive; Potency [4]: inactive

Q: For O=C(O)c1cc(C(=O)O)c(C(=O)O)cc1C(=O)O, which Potency [1] is on record?
A: inactive

Q: What about the Potency [2] of the same compound?
A: inactive

Q: And the Potency [3]?
A: inactive

Q: What about the Potency [4] of the same compound?
A: inactive

Q: What does the source list for CC(C)(c1ccc(Oc2ccc3c(c2)C(=O)OC3=O)cc1)c1ccc(Oc2ccc3c(c2)C(=O)OC3=O)cc1?
A: Potency [1]: inactive; Potency [2]: inactive; Potency [3]: inactive; Potency [4]: inactive

Q: Which results are given for O=C(/C=C/c1ccccc1)OCCc1ccccc1?
A: Potency [1]: inactive; Potency [2]: inactive; Potency [3]: inactive; Potency [4]: inactive

Q: How did the activity, negative = inhibition [1] turn out when CCCCCCCCCCCCCCCCCl was run?
A: 0.0979% [at 23.6 µM]

Q: What about the activity change, negative = inhibition [2] of the same compound?
A: 0.4% [at 23.6 µM]

Q: And the activity change, negative = inhibition [3]?
A: -0.0126% [at 23.8 µM]

Q: And the activity change, negative = inhibition [4]?
A: 2.03% [at 23.6 µM]

Q: Which results are given for Clc1ccc(C(Cn2ccnc2)OCc2ccc(Sc3ccccc3)cc2)c(Cl)c1 (stereo not drawn)?
A: Potency [1]: inactive; Potency [2]: inactive; Potency [3]: inactive; Potency [4]: inactive

Q: O=P(O)(O)OCC(O)CO (stereo not drawn) was tested. Which Potency [1] did it give?
A: inactive

Q: And the Potency [2]?
A: inactive

Q: What about the Potency [3] of the same compound?
A: inactive

Q: And the Potency [4]?
A: inactive

Q: How did the Potency [1] turn out when C#CC(O)C(CC)CCCC (stereo not drawn) was run?
A: inactive

Q: And the Potency [2]?
A: inactive

Q: What about the Potency [3] of the same compound?
A: inactive

Q: What about the Potency [4] of the same compound?
A: inactive
